Experimental data: the supplement of paper PMC12340641
Counter-ions that a name gives are not always drawn.

Key:
[1] = target: IKZF1 (dCK*-IKZF1 fusion in HEK293FT) (UniProt Q13422); assay: inhibition of IKZF1 HTRF signal (DMSO = 0%, pomalidomide 10 uM = 100%); higher = lower IKZF1 protein level; details: compound concentration: 5 uM, overnight (~20 h)
How it was run: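 For percent inhibition of IKZF1 signal, each plate was normalised to vehicle and to a reference degrader. Cells were HEK293FT stably expressing an IKZF1 fusion, plated at 2000/well in 384-well format and treated overnight at 37 °C with 5 μM compound, one well each. Lysates were probed overnight with a commercial HTRF total-IKZF1 antibody kit, with the 665/620 nm ratio background-subtracted and vehicle and degrader fixed at 0% and 100%.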

HEK293FT dCK*-only = assay: relative growth in counter assay (no AraC = 100%, AraC + DMSO = 0%); higher = more growth rescue independent of IKZF1; details: compound concentration: 5 uM; AraC concentration: 0.3 uM; overnight pretreatment + 4 days AraC
How it was run: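 HEK293FT cells carrying only an engineered kinase construct were plated at 300 per well (384-well) and given 5 μM compound 2 h later. Following overnight at 37 °C, a nucleoside suicide substrate (0.3 μM) plus medium was added for 4 days. Hoechst 33342-stained nuclei were imaged and counted on day 5, with 100% assigned to wells without suicide substrate and 0% to substrate plus vehicle on each plate.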

HEK293FT dCK*-IKZF1 = assay: relative growth recovery (pomalidomide 10 uM = 100%, DMSO = 0%); higher = more growth rescue (IKZF1 fusion degradation); details: compound concentration: 5 uM; AraC concentration: 0.3 uM; overnight pretreatment + 4 days AraC
How it was run: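 Means of duplicates from different days are given for growth recovery, normalised per plate against a reference degrader and vehicle. The reference degrader set the 100% level and vehicle the 0% level. HEK293FT cells stably expressing a deoxycytidine kinase–IKZF1 fusion (300/well, 384-well) received 5 μM compound 2 h after seeding and, after overnight at 37 °C, 0.3 μM of a nucleoside suicide substrate plus medium for 4 days. Nuclei stained with Hoechst 33342 were then counted by whole-well imaging on day 5.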

Sequence of IKZF1 (dCK*-IKZF1 fusion in HEK293FT) (Q13422 whole entry, looked up, the tested form may be a part): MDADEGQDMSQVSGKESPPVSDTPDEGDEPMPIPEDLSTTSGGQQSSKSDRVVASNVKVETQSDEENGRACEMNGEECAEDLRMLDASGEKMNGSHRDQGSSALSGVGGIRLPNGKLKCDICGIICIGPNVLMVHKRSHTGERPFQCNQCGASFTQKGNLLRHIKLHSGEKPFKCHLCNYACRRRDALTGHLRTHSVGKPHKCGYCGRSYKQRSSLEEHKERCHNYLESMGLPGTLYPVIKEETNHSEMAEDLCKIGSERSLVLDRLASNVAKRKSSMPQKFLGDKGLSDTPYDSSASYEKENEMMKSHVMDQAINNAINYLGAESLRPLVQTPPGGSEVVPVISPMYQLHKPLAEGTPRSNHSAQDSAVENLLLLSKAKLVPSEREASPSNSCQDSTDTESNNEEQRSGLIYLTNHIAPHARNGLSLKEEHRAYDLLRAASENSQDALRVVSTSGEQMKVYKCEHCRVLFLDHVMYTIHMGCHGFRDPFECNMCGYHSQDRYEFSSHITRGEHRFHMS

Row | Structure (SMILES) | inhibition of IKZF1 HTRF signal [1] [%] | relative growth in counter assay (HEK293FT dCK*-only) [%] | relative growth recovery (HEK293FT dCK*-IKZF1) [%]
1 | O=c1oc(-c2ccc(C(F)(F)F)cc2)nn1Cc1cc(Cl)ccc1O | 11.5 | -6.2 | -5.1
2 | O=C1NCN(c2ccccc2)C12CCN(CCCC(c1ccc(F)cc1)c1ccc(F)cc1)CC2 [Fluspirilene] | -2.73 | 5.04 | -0.815
3 | C1CCC(N/C(=N/C23CC4CC(CC(C4)C2)C3)N2CCOCC2)CC1 | -35.4 | 13 | 1.62
4 | O=C1OC2(c3ccc(O)cc3Oc3cc(O)ccc32)c2ccccc21 | 28.2 | -3.82 | -3.9
5 | C=CC(=O)c1ccc2ccccc2c1 [JAK3-inhibitor-V] | -28.5 | -15.1 | 0.695
6 | O=[N+]([O-])c1ccc(O)c2ncccc12 | -23.9 | -14.6 | -2.33
7 | OC(c1cc(C(F)(F)F)nc2c(C(F)(F)F)cccc12)C1CCCCN1 (configuration not stated) | -31.6 | -10.6 | -7.16
8 | Cc1cc(Nc2ncc(Cl)c(Nc3ccccc3S(=O)(=O)C(C)C)n2)c(OC(C)C)cc1C1CCN(CC(=O)NCCOCCOCCOCCOCCOCCNc2cccc3c2C(=O)N(C2CCC(=O)NC2=O)C3=O)CC1 (configuration not stated) | 54.5 | 6.9 | 64.6
9 | CO[C@H]1O[C@@H]2O[C@@]3(C)CC[C@H]4[C@H](C)CC[C@@H]([C@H]1C)[C@@]24OO3 [Artemether] | -26.4 | -14.4 | -5.75
10 | C(=C\c1ccccc1)/CN1CCN(C(c2ccccc2)c2ccccc2)CC1 | -25.9 | -3.15 | 1.06
11 | C=CC(=O)Nc1cccc(Oc2nc(Nc3ccc(N4CCN(C)CC4)cc3)ncc2Cl)c1 | 23.4 | -29.5 | -9.69
12 | Clc1ccc2c(NCCNc3ccnc4cc(Cl)ccc34)ccnc2c1 | -19.4 | -2.86 | -1.39
13 | Cc1nc(Nc2ncc(C(=O)Nc3c(C)cccc3Cl)s2)cc(N2CCN(CCO)CC2)n1 [Dasatinib] | -54.9 | -29 | -7.9
14 | COc1cc(NC(=O)c2ccc(-c3ccc(Cl)cc3)o2)cc(OC)c1 | -48.3 | 14.9 | 7.22
15 | CC1=C(C(=O)OC(C)C)C(c2cccc([N+](=O)[O-])c2)C(C(=O)OC2CN(C(c3ccccc3)c3ccccc3)C2)=C(N)N1 (configuration not stated) [Azelnidipine] | 10.4 | 12.8 | 0.07
16 | O=c1n(CC2CO2)c(=O)n(CC2CO2)c(=O)n1CC1CO1 (configuration not stated) [Triglycidyl isocyanurate] | 30.6 | -31.7 | -10.8
17 | Oc1ccc(Cl)c2cccnc12 | -32.6 | -6.2 | -1.79
18 | COC(=O)Nc1nc2ccc(S(=O)c3ccccc3)cc2[nH]1 (configuration not stated) | 5.34 | -12.6 | -3.6
19 | O=C(/C=C/c1cccnc1)c1ccncc1 | -25 | -28.4 | -6.42
20 | Nc1cc(N2CCCCC2)nc(N)[n+]1[O-] | -27.1 | -5.79 | -0.55
21 | Cc1cc(C)nc(NS(=O)(=O)c2ccc(N)cc2)n1 | -24.1 | 2.2 | -1.69
22 | CC[C@]1(O)C[C@H]2CN(CCc3c([nH]c4ccccc34)[C@@](C(=O)OC)(c3cc4c(cc3OC)N(C)[C@H]3[C@@](O)(C(=O)OC)[C@H](OC(C)=O)[C@]5(CC)C=CCN6CC[C@]43[C@@H]65)C2)C1 [Vinblastine Sulfate] | -11.7 | -33.4 | -11.7
23 | CCC(=O)O[C@@H]1CC(=O)O[C@H](C)C/C=C/C=C/[C@H](O)[C@H](C)C[C@H](CC=O)[C@H](O[C@@H]2O[C@H](C)[C@@H](O[C@H]3C[C@@](C)(O)[C@@H](OC(=O)CC)[C@H](C)O3)[C@H](N(C)C)[C@H]2O)[C@H]1OC [Midecamycin] | -31.7 | -8.86 | -1.26
24 | CN(C)CCCN1c2ccccc2Sc2ccc(Cl)cc21 | -47.9 | -0.83 | -1.89
25 | O=C(O)c1cc(/N=N/c2ccc(O)c(C(=O)O)c2)ccc1O | -32.5 | -4.73 | 3.38
26 | Cc1cc(/C=C/c2ccc3cc(N(C)C)ccc3[n+]2C)c(C)n1-c1ccccc1.Cc1cc(/C=C/c2ccc3cc(N(C)C)ccc3[n+]2C)c(C)n1-c1ccccc1 [pyrvinium] | 76.3 | -34.4 | -13.1
27 | Cc1ccc2c(Cl)cc(Cl)c(O)c2n1 | 14 | -5.48 | 0.855
28 | CNC(=O)Nc1ccc(-c2nc(N3CC4CCC(C3)O4)c3cnn(C4CCC5(CC4)OCCO5)c3n2)cc1 | 70.5 | -32.9 | -13.5
29 | Oc1c(Cl)cc(Cl)cc1Sc1cc(Cl)cc(Cl)c1O | 7.52 | -3.52 | -1.73
